Data as given in PubChem BioAssay AID1159580 (chemical genetic matrix, 2015).
“And” between values parts separate entries of the source, which are not always exact repeats. Identical values can stand only once. Hit rate of the full screen: of about 5,500 compounds, about 2,000 (36%) were called active. Inconclusive results (about 18%) are left out. Cut-off read from the data, not from the text of the source: active = normalized growth mostly below about 0.91 (no sharp cut-off); inconclusive = no clear call, values can overlap the other calls; inactive = mostly above about 0.92. The list shows a part of the results.

Assay: chemical genetic growth profiling, strain panel (AID 1159580);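 note: tested at 20 µM; growth read once vehicle control cultures reached saturation at 30 °C; 1 = growth at the plate median or of vehicle wells; lower values mean less growth of the strain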
Conditions: growth OD

Measured: normalized growth

CN(C)CCC=C1c2ccccc2CCc2ccccc21
inactive: S. cerevisiae deletion strains, locus YJR066W, strain TOR1, active compounds read low 0.983 | S. cerevisiae deletion strains, locus YJR075W, strain HOC1, active compounds read low 0.981 | S. cerevisiae deletion strains, locus YKL009W, strain mrt4, active compounds read low 0.998 | S. cerevisiae deletion strains, locus YKL068W, active compounds read low 0.998 | S. cerevisiae deletion strains, locus YKL085W, strain MDH1 (second series), active compounds read low 0.996 | S. cerevisiae deletion strains, locus YKL085W, strain MDH1, active compounds read low 0.996 | S. cerevisiae deletion strains, locus YKL160W, strain elf1, active compounds read low 1.01 | S. cerevisiae deletion strains, locus YKL190W, strain CNB1, active compounds read low 1.01 | S. cerevisiae deletion strains, locus YKR001C, strain vps1, active compounds read low 0.985 | S. cerevisiae deletion strains, locus YKR026C, strain gcn3, active compounds read low 0.998 | S. cerevisiae deletion strains, locus YKR091W, strain srl3, active compounds read low 0.964 | S. cerevisiae deletion strains, locus YLL001W, strain dnm1, active compounds read low 1.02 | S. cerevisiae deletion strains, locus YLL026W, active compounds read low 1 | S. cerevisiae deletion strains, locus YLL041C, strain sdh2, active compounds read low 0.986 | S. cerevisiae deletion strains, locus YLR027C, strain aat2, active compounds read low 0.997 | S. cerevisiae deletion strains, locus YLR039C, strain RIC1, active compounds read low 1.05 | S. cerevisiae deletion strains, locus YLR058C, strain SHM2, active compounds read low 1.01 | S. cerevisiae deletion strains, locus YLR102C, strain apc9, active compounds read low 0.987 | S. cerevisiae deletion strains, locus YLR113W, strain HOG1, active compounds read low 1.02 | S. cerevisiae deletion strains, locus YLR221C, strain rsa3, active compounds read low 0.94 | S. cerevisiae deletion strains, locus YLR258W, strain gsy2, active compounds read low 0.972 | S. cerevisiae deletion strains, locus YLR262C, strain YPT6 (second series), active compounds read low 1.06 | S. cerevisiae deletion strains, locus YLR262C, strain YPT6, active compounds read low 1.1 | S. cerevisiae deletion strains, locus YLR268W, strain sec22, active compounds read low 0.998 | S. cerevisiae deletion strains, locus YLR320W, strain mms22, active compounds read low 0.95 | S. cerevisiae deletion strains, locus YLR330W, strain CHS5, active compounds read low 1.01 | S. cerevisiae deletion strains, locus YLR342W, strain FKS1 (second series), active compounds read low 0.981 | S. cerevisiae deletion strains, locus YLR342W, strain FKS1, active compounds read low 0.963 | S. cerevisiae deletion strains, locus YLR357W, strain rsc2, active compounds read low 0.92 | S. cerevisiae deletion strains, locus YLR370C, strain arc18, active compounds read low 0.956 | S. cerevisiae deletion strains, locus YLR371W, strain rom2, active compounds read low 1 | S. cerevisiae deletion strains, locus YLR384C, strain iki3, active compounds read low 0.988 | S. cerevisiae deletion strains, locus YLR418C, strain cdc73, active compounds read low 0.985 | S. cerevisiae deletion strains, locus YML016C, strain PPZ1, active compounds read low 1 | S. cerevisiae deletion strains, locus YML032C, strain rad52, active compounds read low 0.993 | S. cerevisiae deletion strains, locus YML120C, strain ndi1, active compounds read low 0.986 | S. cerevisiae deletion strains, locus YML124C, strain tub3, active compounds read low 0.99 | S. cerevisiae deletion strains, locus YMR058W, strain fet3, active compounds read low 0.979 | S. cerevisiae deletion strains, locus YMR078C, strain ctf18, active compounds read low 1 | S. cerevisiae deletion strains, locus YMR125W, strain sto1, active compounds read low 0.924 | S. cerevisiae deletion strains, locus YMR129W, active compounds read low 0.971 | S. cerevisiae deletion strains, locus YMR205C, strain PFK2, active compounds read low 0.995 | S. cerevisiae deletion strains, locus YMR223W, strain ubp8, active compounds read low 1 | S. cerevisiae deletion strains, locus YMR231W, strain pep5, active compounds read low 0.987 | S. cerevisiae deletion strains, locus YMR263W, strain SAP30, active compounds read low 1.01 and 1.02 | S. cerevisiae deletion strains, locus YMR307W, strain GAS1, active compounds read low 1.04 and 1.01 | S. cerevisiae deletion strains, locus YNL067W, strain RPL9B, active compounds read low 1.01 | S. cerevisiae deletion strains, locus YNL071W, strain lat1, active compounds read low 0.998 | S. cerevisiae deletion strains, locus YNL153C, strain GIM3, active compounds read low 1 and 0.972 | S. cerevisiae deletion strains, locus YNL175C, strain NOP13, active compounds read low 1.01 | S. cerevisiae deletion strains, locus YNL183C, strain NPR1, active compounds read low 0.998 | S. cerevisiae deletion strains, locus YNL197C, strain WHI3, active compounds read low 1.06 | S. cerevisiae deletion strains, locus YNL224C, strain SQS1, active compounds read low 1.03 | S. cerevisiae deletion strains, locus YNL233W, strain BNI4, active compounds read low 1.01 | S. cerevisiae deletion strains, locus YNL248C, strain rpa49, active compounds read low 0.915 | S. cerevisiae deletion strains, locus YNL250W, strain rad50, active compounds read low 0.995 | S. cerevisiae deletion strains, locus YNL271C, strain bni1, active compounds read low 1 | S. cerevisiae deletion strains, locus YNL298W, strain CLA4, active compounds read low 0.991 | S. cerevisiae deletion strains, locus YNL307C, strain MCK1, active compounds read low 0.999 | S. cerevisiae deletion strains, locus YNL322C, strain KRE1 (second series), active compounds read low 0.997 | S. cerevisiae deletion strains, locus YNL322C, strain KRE1, active compounds read low 1.01 | S. cerevisiae deletion strains, locus YNR049C, strain mso1, active compounds read low 0.974 | S. cerevisiae deletion strains, locus YNR052C, strain pop2, active compounds read low 0.998 | S. cerevisiae deletion strains, locus YOL012C, strain htz1 1.09 | S. cerevisiae deletion strains, locus YOL147C, strain pex11, active compounds read low 1 | S. cerevisiae deletion strains, locus YOR001W, strain rrp6, active compounds read low 0.971 | S. cerevisiae deletion strains, locus YOR061W, strain CKA2, active compounds read low 1.01 | S. cerevisiae deletion strains, locus YOR069W, strain VPS5, active compounds read low 1.01 | S. cerevisiae deletion strains, locus YOR070C, strain gyp1, active compounds read low 0.975 | S. cerevisiae deletion strains, locus YOR080W, strain dia2, active compounds read low 0.987 | S. cerevisiae deletion strains, locus YOR083W, strain WHI5 (second series), active compounds read low 1.08 | S. cerevisiae deletion strains, locus YOR083W, strain WHI5, active compounds read low 0.975 | S. cerevisiae deletion strains, locus YOR106W, strain vam3, active compounds read low 0.96 | S. cerevisiae deletion strains, locus YOR136W, strain idh2, active compounds read low 0.984 | S. cerevisiae deletion strains, locus YOR144C, strain elg1, active compounds read low 0.977 | S. cerevisiae deletion strains, locus YOR184W, strain ser1, active compounds read low 0.991 | S. cerevisiae deletion strains, locus YOR231W, strain MKK1, active compounds read low 1.05 | S. cerevisiae deletion strains, locus YOR265W, strain rbl2, active compounds read low 0.98 | S. cerevisiae deletion strains, locus YOR270C, strain vph1, active compounds read low 0.87 | S. cerevisiae deletion strains, locus YOR290C, strain snf2, active compounds read low 0.938 | S. cerevisiae deletion strains, locus YOR316C, strain cot1, active compounds read low 0.993 | S. cerevisiae deletion strains, locus YPL051W, strain arl3, active compounds read low 0.957 | S. cerevisiae deletion strains, locus YPL078C, strain atp4, active compounds read low 0.994 | S. cerevisiae deletion strains, locus YPL106C, strain sse1, active compounds read low 0.987 | S. cerevisiae deletion strains, locus YPL240C, strain hsp82, active compounds read low 0.991 | S. cerevisiae deletion strains, locus YPL256C, strain CLN2, active compounds read low 1.06 | S. cerevisiae deletion strains, locus YPR119W, strain clb2, active compounds read low 1 | S. cerevisiae deletion strains, locus YPR141C, strain kar3, active compounds read low 1 | S. cerevisiae deletion strains, locus YPR163C, strain tif3, active compounds read low 0.999 | S. cerevisiae deletion strains, locus YPR167C, strain met16, active compounds read low 1 | S. cerevisiae deletion strains, strain wtn01, active compounds read low 0.982 | S. cerevisiae strains, strain wild type, active compounds read low 1.01
active: S. cerevisiae deletion strains, locus YNL209W, strain ssb2, active compounds read low 0.897
